Screening results (PubChem)
RORgamma inh – ROR gamma (mouse) transcription inhibition; P51450; Drosophila S2 Gal4-RORgamma UAS-luciferase reporter, 20 h; Potency, µM (series often up to 53.6 µM), for inactives: at the highest dose activity change, negative = inhibition, most hits filed as inhibitors; 5.4% of 310,000 active; AID 2551; further: potency means the concentration at half of the fitted maximal effect; on the % scale 0 is the no-effect control and ±100 the full control effect; nearly all actives have a fitted effect of over 60% in size
Target sequence (P51450 whole entry, looked up, the tested form may be a part): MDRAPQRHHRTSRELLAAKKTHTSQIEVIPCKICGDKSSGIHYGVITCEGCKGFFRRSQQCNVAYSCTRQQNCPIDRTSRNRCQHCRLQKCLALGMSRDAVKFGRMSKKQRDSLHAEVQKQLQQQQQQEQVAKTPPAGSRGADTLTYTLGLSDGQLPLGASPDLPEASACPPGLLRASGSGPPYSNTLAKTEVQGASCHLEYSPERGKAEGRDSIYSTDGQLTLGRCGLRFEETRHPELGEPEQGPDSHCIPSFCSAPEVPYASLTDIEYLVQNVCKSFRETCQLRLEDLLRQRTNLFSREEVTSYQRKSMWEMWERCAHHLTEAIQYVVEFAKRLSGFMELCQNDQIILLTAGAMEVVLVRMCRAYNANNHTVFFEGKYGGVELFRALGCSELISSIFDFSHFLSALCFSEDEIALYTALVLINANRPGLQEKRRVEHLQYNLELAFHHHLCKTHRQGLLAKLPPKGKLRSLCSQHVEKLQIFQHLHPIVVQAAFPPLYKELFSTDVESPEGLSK
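Luminescence from a UAS-regulated Photinus luciferase reporter in stably transfected Drosophila Schneider cells is measured; decreased signal marks ROR gamma inhibition. Fusion expression is induced by 700 uM copper sulfate for 20 hr.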
MCF10A rereplic – DNA re-replication induction in MCF 10a cells; MCF 10A DNA re-replication, Hoechst nuclear intensity, 48 h; 2.9% of 350,000 active; AID 624296; Potency, µM (series often up to 46.1 µM), for the others: at the highest dose activity, positive = re-replication, usual class: activators; further: potency means the concentration at half of the fitted maximal effect; % of control where 0% means no effect; nearly all actives have a fitted effect of over 50% in size
Giardia kill – Giardia lamblia killing. Giardia lamblia trophozoite viability. activity change, % at 7.66 µM, hits read low. 0.15% of 340,000 active. AID 540267; in the data active means activity change below about -80%; inconclusive means between about -30% and that limit;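 further: parasites exposed to compound for two days anaerobically before the ATP read; on the % scale 0 is the no-effect control and ±100 the full control effect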
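Trophozoite viability was measured as ATP-dependent luminescence, read 15-30 min after reagent addition. Before that, parasites at 100 cells/well were exposed to compounds for 48 h, anaerobically, at 37 deg C.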
Chronic BCR inh – chronic active BCR signaling inhibition. ABC-DLBCL IkBa-CBG/CBR reporter, luminescence ratio, 4 h. Potency, µM (series often up to 46.1 µM), for inactives: at the top dose activity change, negative = inhibition, actives largely listed as inhibitors. 0.05% of 340,000 active; active means well fitted inhibition curve with a large enough effect in the signal ratio, with a control signal flat, not every such curve was filed as active; inconclusive means small, poorly fitted or top-dose-only effect, or effect the other way, or a change in a side signal; the % refers to the signal ratio;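 further: potency means the concentration at half of the fitted maximal effect; plate controls were basal doxycycline-induced cells for no effect and cells given 10 µM MG132 for full effect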
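TMD8 ABC-DLBCL cells carrying doxycycline-inducible green luciferase fused to IkappaBalpha plus unfused red luciferase were exposed to compounds (up to 46 uM) for 4 hrs at 37C. Activity came from the overlap-corrected green/red luminescence ratio.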
SW480 rerep – DNA re-replication induction in SW480 cells; SW480 DNA re-replication, Hoechst DNA content imaging, 48 h; Potency, µM (titrated, usually from 46.1 µM), without a hit: at the top dose re-replication activation, actives largely listed as activators; 1.8% of 340,000 active; further: potency means the concentration at half of the fitted maximal effect; % of control where 0% means no effect; nearly all actives have a fitted effect of over 55% in size
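SW480 cells exposed to compounds for 48 hr at 37 C, 5% CO2, then Hoechst-stained 40 min. Nuclear DNA content imaged by fluorescence scanning (405 nm excitation, 500-530 nm emission); re-replication scored as increased high-intensity nuclei.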
VP16 counter – Gal4-VP16 reporter inhibition counter-screen; AID 2546; Drosophila S2 Gal4-VP16 UAS-luciferase, luminescence, 20 h; 3.5% of 310,000 active; Potency, µM (series often up to 53.6 µM), without a hit: top-dose activity, negative = inhibition, hits mostly inhibitors;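 further: Gal4-VP16 expression switched on by copper sulfate through the metallothionein promoter; potency means the concentration at half of the fitted maximal effect; on the % scale 0 is the no-effect control and ±100 the full control effect; nearly all actives have a fitted effect of over 50% in size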
* hit, by the source's call; ? = inconclusive; . = no result given; [ ] = remark or other dose. An excerpt weighted towards active compounds, which were near 8.3% of everything screened. Unless noted, the call rests on the fitted dose curve; in most records, active means well fitted curve in the direction sought with a large enough effect; inconclusive means small, poorly fitted or top-dose-only effect, or another doubt; inactive means no such curve, though single readings can be large; an effect the other way counts as inactive or inconclusive.

SMILES	RORgamma inh	MCF10A rereplic	Giardia kill	Chronic BCR inh	SW480 rerep	VP16 counter
O=C(CSc1nnc2ccc(-c3cccnc3)nn12)Nc1ccc(F)cc1F	5%	2%	1	?	-4%	-6%
COc1ccc(Cn2c(SCc3ccccc3C)nc3cc(OC)c(OC)cc3c2=N)cc1	?	.	.	-1%	.	22µM*
CCOC(=O)C1(N(CC)CC)Sc2cc(C)ccc2NC1=O (centres undefined)	8%	?	0	?	?	?
COc1cccc(-c2nnc(NC(=O)c3cccs3)s2)c1	-32%	-4%	-1	?	-2%	4%
O=C(COC(=O)c1cc(NS(=O)(=O)c2cccs2)ccc1O)Nc1cc(Cl)ccc1Cl	?	2%	-19	?	-6%	13µM*
COc1ccc(NC(=S)NCc2cccn2C)cc1	-27%	-2%	1	-2%	-3%	-2%
Cc1cccc(C2NC(=O)c3ccccc3N2)c1 (centres undefined)	.	15µM*	0	.	16µM*	.
CCCCOc1ccc(CSCCNC(=S)Nc2ccccc2)cc1	4.5µM*	?	-10	?	4%	4.5µM*
CCOC(=O)Cc1cnc(NC(=O)CSc2nc(C)cc(C)n2)s1	17%	4%	-11	-1%	-4%	-1%
Cc1ccc(S(=O)(=O)C2(C(=O)NCCc3ccccc3)CC2)cc1	19%	-1%	7	-1%	-12%	-7%
CCOC(=O)c1ccc(NC(=O)c2ccccc2[N+](=O)[O-])cc1	?	12%	0	?	18%	-22%
O=C(N/N=C/c1cccs1)c1c[nH]c2ccccc12	?	3%	9	?	-1%	15%
Cc1ccc(CNC(=O)CSc2nc3ccccc3[nH]2)cc1	.	6%	-16	-1%	-1%	.
COCC(C)NC(=O)c1cc2c(ccc3ccccc32)oc1=O (centres undefined)	2%	-6%	42	-4%	-6%	-17%
O=C(Nc1ccc(S(=O)(=O)N2CCOCC2)cc1)c1ccc(CN2CCc3ccccc3C2)cc1	8.9µM*	?	31	-11%	5%[9.22 µM]	2.2µM*
COc1ccc(NCC(=O)n2c(C)c(C)c3ccccc32)cc1	8%	18µM*	11	?	?	-2%
CC(C)C[C@H](NC(=O)[C@H](CC(C)C)NC(=O)[C@@H](Cc1c[nH]c2ccccc12)NC(=O)[C@H](Cc1ccccc1)NC(=O)[C@@H](Cc1c[nH]c2ccccc12)NC(=O)[C@H](CCC(N)=O)NC(=O)[C@H](CCC(N)=O)NC(=O)[C@@H]1CCCN1C(=O)[C@H](CCCCN)NC(=O)[C@@H]1CCCN1C(=O)[C@H](N)CCCN=C(N)N)C(N)=O	2%	.	.	.	.	-12%
O=C(CSCCO)Nc1ccc(C2CCCCC2)cc1	0%	20%	3	-17%	0%	5.6µM*
Cc1ccc(NC(=S)c2ccc3ccccc3n2)c(C)c1	2µM*	2%	-13	11%	3%	7.9µM*
COc1cc(C(=O)NC(=S)Nc2nccs2)cc(OC)c1OC	3.2µM*	0%	6	0%	1%	?
Cc1ccc(/C=N/NC(=O)CSc2nc3ccccc3s2)o1	-33%	7%	-4	1%	-2%	4%
CN1CCN(CC(=O)N2CCn3c4c(c5cc(C6CCCCC6)ccc53)CCCC42)CC1 (centres undefined)	2.2µM*	?	-3	?	24%	?
C=CCC[C@H](Cc1ccc(F)cc1)C(=O)OC[C@@H](Cc1c[nH]c2ccccc12)NC(=O)[C@H](CC=C)CC(=O)N(CCO)Cc1ccccc1	.	18µM*	-17	?	?	.
COc1ccc(OC)c(NC(=S)NN2CCOCC2)c1	28µM*	2%	-8	5%	0%	-8%[0.365 µM]
Cc1ccc(COc2ccc(/C=N/O)cc2)cc1	8.9µM*	?	-19	?	5%	?
SMILES	RORgamma inh	MCF10A rereplic	Giardia kill	Chronic BCR inh	SW480 rerep	VP16 counter
COC(=O)C1CCC(=O)N1C(c1ccc(OC)cc1)c1cc(OC)c(OC)c(OC)c1 (centres undefined)	.	1.3µM*	-24	.	0.73µM*	.
O=[N+]([O-])c1ccc(N2CCN(c3ccccc3Cl)CC2)cn1	26%	1%	-11	?	15%	?
COCCCn1c(=NC(=O)c2ccncc2)c(C#N)cc2c(=O)n3cccc(C)c3nc21	?	787%[0.0737 µM]	17	-2%	?	4%
CCOC(=O)CS(=O)(=O)c1nc(-c2ccccc2)cc(C(F)(F)F)n1	2.8µM*	?	-4	?	2.6µM*	5µM*
CCCCn1c(N)c(N(CCOC)C(=O)CC(NC(=O)c2ccccc2)c2ccccc2)c(=O)[nH]c1=O (centres undefined)	.	0%	1	0%	-8%	.
COc1ccc(OC)c(CNC(=O)CCSCc2ccc(F)cc2Cl)c1	18%	?	81	0%	0%	-2%
COc1ccc(NC(=S)N2CCC(Cc3ccccc3)CC2)cc1OC	13µM*	2%	10	-1%	-3%	16µM*
O=C(NCCN1CCN(c2ccccc2)CC1)c1ccc2c(c1)[nH]c(=S)n1c3ccccc3nc21	1%	?	-8	16%	-4%	-8%
COCCOC(=O)c1c(C)oc2ccc(NS(=O)(=O)c3ccccc3)cc12	37%	-3%	-5	1%	-7%	2%
CCN(CC)C(=O)Oc1ccc2c(=O)c(-c3ccc(OC)cc3)coc2c1	21%	13µM*	-3	-1%	?	-8%
Cc1ccc(-c2[nH]n3c(=O)c4c(nc3c2C)CCCC4)cc1	-1%	2%	1	?	-33%	-12%
CC(=O)c1ccc(NC(=O)CN2C(=O)c3cccnc3Sc3ccccc32)cc1	.	.	.	-11%	.	.
Nc1c(C(=O)NCCN2CCOCC2)c2nc3ccccc3nc2n1-c1cccc(F)c1	-8%	18µM*	11	6%	16µM*	7%
Cc1cc(C)cc(OCc2ccc(C(=O)N3N=C(C(F)F)CC3(O)C(F)F)o2)c1 (centres undefined)	?	23µM*	10	-1%	6%	?
COc1ccc(/C=N/NC(=S)Nc2ccccc2)cc1COc1ccccc1F	2.2µM*	15%	.	?	9%	3.2µM*
O=C(c1ccc(CS(=O)c2ccccc2Cl)o1)N1CCN(c2ccccc2)CC1 (centres undefined)	-13%	?	-26	?	2.6µM*	-6%
CC(NC(=O)C1CCN(S(=O)(=O)c2ccc3nc4c(c(C(=O)O)c3c2)CCCC4)CC1)c1ccccc1 (centres undefined)	2%	-1%	-11	?	-2%	-3%
COc1ccccc1C(=O)NCC(=O)OC(C)C(=O)NC1CCCCC1C (centres undefined)	.	-3%	-5	0%	-15%	.
Cc1ccccc1Nc1nc(-c2sc(NC(=O)c3ccc([N+](=O)[O-])cc3)nc2C)cs1	-17%	.	.	?	.	-15%
Clc1cccc(-c2sc(Nc3ccccc3)n[n+]2-c2ccccc2)c1Cl	14µM*	4%	-26	?	-1%	?
COc1cccc(C(=O)Nc2nc3ccccc3s2)c1	13µM*	6%	3	?	?	14µM*
O=C(N/N=C/c1cccc(F)c1)c1cc(-c2ccco2)nc2ccccc12	-8%	?	5	-1%	?	13%
CN(C)c1ccc(N/C=C/C(=O)c2ccco2)cc1	-36%	29%	-25	?	?	11µM*
COc1ccccc1C(=O)N(CCC1CCCN1C)c1nc2ccccc2s1 (centres undefined)	7.1µM*	4%	4	?	-2%	?
CCOC(=O)CC1NCCc2c1[nH]c1ccc(OC)cc21 (centres undefined)	12%	-1%	4	-2%	1%	5%
